# Experimental data published in article PMC4336329 (PLoS ONE, 2015).
# Screen size: about 310,000 compounds; about 14,000 (4.5%) showed an effect of 50% or more. The effect is printed as a negative number. Only a selection was taken, and strong results are over-represented in it overall.
# Biological target: human ether-à-go-go-related gene (hERG) potassium channel (human, UniProt Q12809)
# Test: primary screen, population patch clamp on CHO cells stably expressing hERG; higher = less effect of the substance
# 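Note: peak tail current of the secondary pulse compared with the same well before compound.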
# Chain of human ether-à-go-go-related gene (hERG) potassium channel (Q12809 whole entry, looked up): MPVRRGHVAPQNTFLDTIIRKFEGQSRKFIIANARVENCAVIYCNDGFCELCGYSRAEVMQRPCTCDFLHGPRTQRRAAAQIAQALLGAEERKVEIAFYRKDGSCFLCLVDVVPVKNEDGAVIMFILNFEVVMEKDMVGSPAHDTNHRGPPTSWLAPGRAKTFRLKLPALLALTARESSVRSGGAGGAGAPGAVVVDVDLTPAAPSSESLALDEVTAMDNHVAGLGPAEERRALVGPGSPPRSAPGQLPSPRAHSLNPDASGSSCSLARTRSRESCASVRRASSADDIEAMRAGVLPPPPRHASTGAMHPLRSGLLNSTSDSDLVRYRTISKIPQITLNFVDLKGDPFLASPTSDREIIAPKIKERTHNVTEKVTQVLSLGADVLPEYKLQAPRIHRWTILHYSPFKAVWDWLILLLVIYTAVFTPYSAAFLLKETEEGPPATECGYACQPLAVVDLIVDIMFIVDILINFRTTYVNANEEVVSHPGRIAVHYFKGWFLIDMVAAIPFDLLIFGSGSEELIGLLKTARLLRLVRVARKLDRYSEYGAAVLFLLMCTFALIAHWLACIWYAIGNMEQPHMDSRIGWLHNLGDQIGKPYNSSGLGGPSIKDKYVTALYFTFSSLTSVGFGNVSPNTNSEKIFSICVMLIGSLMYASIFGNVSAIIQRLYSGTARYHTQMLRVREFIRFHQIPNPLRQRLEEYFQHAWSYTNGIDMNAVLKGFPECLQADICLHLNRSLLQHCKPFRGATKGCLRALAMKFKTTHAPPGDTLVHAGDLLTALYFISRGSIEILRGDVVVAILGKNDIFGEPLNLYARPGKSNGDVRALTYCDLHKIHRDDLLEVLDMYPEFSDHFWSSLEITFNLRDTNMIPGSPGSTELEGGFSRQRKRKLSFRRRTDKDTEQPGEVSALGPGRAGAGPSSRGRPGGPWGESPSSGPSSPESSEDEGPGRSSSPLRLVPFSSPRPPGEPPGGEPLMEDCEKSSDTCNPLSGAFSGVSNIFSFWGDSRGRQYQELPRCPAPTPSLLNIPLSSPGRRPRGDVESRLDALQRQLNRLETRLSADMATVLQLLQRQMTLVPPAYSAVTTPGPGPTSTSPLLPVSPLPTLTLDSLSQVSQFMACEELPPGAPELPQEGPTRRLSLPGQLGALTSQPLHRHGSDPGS
row,SMILES,"hERG current change (%, negative = inhibition) at 10uM"
1,O=C(CN1CCN(CC(=O)Nc2ccc3c(c2)OCO3)CC1)Nc1ccc(F)cc1,-73.4%
2,COc1cccc(-n2cc3c(=O)n(C)c(=O)n(C)c3c2)c1,-3.89%
3,O=C(COc1ccc(Br)cc1)N1CCN(c2ncccn2)CC1,-83.7%
4,COc1ccccc1NNC(=O)C(O)(c1ccccc1OC)c1ccccc1OC,20.2%
5,Nc1nc(Nc2ccccc2)nc(N2CCCC2)c1[N+](=O)[O-],-34.5%
6,CCNC(=O)NS(=O)(=O)c1cnccc1Nc1cccc(Cl)c1,25.1%
7,O=C(NCN1C(=O)C2C3C=CC(C3)C2C1=O)OC1CCCCC1 (stereo not drawn),4.17%
8,CSCCC(NC(=O)c1ccccc1Cl)C(=O)NNC(=O)c1csc(N2CCOCC2)n1 (stereo not drawn),-29.9%
9,CCN1CCN(C(=O)c2cc3cc([N+](=O)[O-])ccc3oc2=O)CC1,-14.4%
10,O=C(O)CCC(=O)N1N=C(c2ccc(Br)cc2)CC1c1ccc(Br)cc1 (stereo not drawn),20.6%
11,COc1cc(NS(=O)(=O)c2ccc(NC(=S)NC(=O)c3sc4ccccc4c3Cl)cc2)ncn1,16.3%
12,Cc1cc2oc(=O)cc(CN3CCCCC3)c2cc1O,-1.42%
13,COC(=O)N/N=C/c1cn(CCOc2ccc(OC)cc2)c2ccccc12,16.8%
14,CCOC(=O)C(C)Sc1nc2ccccc2c(=O)n1CC (stereo not drawn),-22.4%
15,CCN(CC)c1ccc(NC(=O)COc2ccccc2C#N)cc1S(=O)(=O)Nc1ccc(OC)cc1,13%
16,CC1Cc2cc(/C(O)=C3/C(=O)C(=O)N(CCCn4ccnc4)C3c3ccc(Br)cc3)ccc2O1 (stereo not drawn),6.07%
17,OCC1(CCOc2ccccc2)CCN(Cc2ccccc2OC(F)F)CC1,-72.5%
18,O=C(CCCCCn1c(=S)[nH]c2ccc(N3CCOCC3)cc2c1=O)NCc1ccccc1Cl,4.65%
19,COc1ccc(-c2nc(Cn3c(SCc4ccccc4F)nc4ccncc43)c(C)o2)cc1,4.5%
20,c1ccc(-c2csc3ncnc(N4CCc5ccccc5C4)c23)cc1,-1.81%
21,Cc1ccc(NC(=O)COC(=O)CCc2c[nH]c3ccccc23)c(C)c1,9.87%
22,CNC(=O)CSc1nnc(-c2ccco2)n1-c1cccc(OC)c1,-0.723%

row,SMILES,"hERG current change (%, negative = inhibition) at 10uM"
1,CCCOc1ccc(S(=O)(=O)NCCN2CCOCC2)c2ccccc12,-23.3%
2,NC(=O)C1CCN(C2=C(NS(=O)(=O)c3ccc(Br)cc3)C(=O)c3ccccc3C2=O)CC1,-72.1%
3,Clc1ccc(-c2nnc3c4ccccc4nc(N4CCOCC4)n23)cc1Cl,-64.7%
4,CCOc1ccc(C2NCCc3cc(OC)c(OC)cc32)cc1OC (stereo not drawn),12.3%
5,CCCN1CCN(C(=O)Nc2ccc(OCC)cc2)CC1,-1.93%
6,O=C(c1cnc2nc3ccccc3n2c1)c1cc(F)ccc1O,2.44%
7,C=CCn1c(C)cc(-c2csc(NC(=O)CCc3nc4ccccc4c(=O)[nH]3)n2)c1C,-23.8%
8,CCN(CCn1cccn1)C(=O)c1cc(COc2c(F)cccc2F)on1,0.76%
9,Cl.Nc1nc(N2CCCCC2)nc2ccccc12,-45.8%
10,COC(=O)C1CSc2[nH]c(=O)sc2C1c1ccc(OC)c(OC)c1 (stereo not drawn),0.0419%
11,COc1cc2c(cc1OC)CN(C(=O)c1ccc(S(=O)(=O)N3CCCCCC3)cc1)CC2,-27.3%
12,COc1cc(CN2CCC(C)CC2)ccc1OCc1ccccc1.O=C(O)C(=O)O,-52.9%
13,CN(C)c1ccc(Nc2cc(Cl)ncn2)cc1,1.65%
14,COc1cc(CNCCCN2CCOCC2)ccc1OCC(=O)NC(C)(C)C.Cl,21%
15,CCCC/C=C1\CCc2c([nH]c3ccccc23)C1=O,10.1%
16,Cc1nn(C)c(NC(=O)c2ccc(Cl)cc2Cl)c1Br,-11.4%
17,Cc1c(CN2CCCC(CO)(Cc3cccc(Cl)c3)C2)cnn1C (stereo not drawn),-11.2%
18,O=C(Nc1ccc(-c2nnn(CC(=O)N3CCN(C(=O)c4ccco4)CC3)n2)cc1)c1ccc(F)cc1,3.09%
19,Cc1cc(C)n(-c2ncc(-c3ccccc3)nn2)n1,-36.4%
20,O=C(N/N=C/c1ccco1)c1cc(-c2cccs2)[nH]n1,1.93%
21,Cc1ccc(S(=O)(=O)CCC(=O)OCC(=O)N2c3ccccc3NC(=O)C2(C)C)cc1,14%
22,CCOC(=O)c1[nH]c2ccc(F)cc2c1NC(=O)CN1CCN(C/C=C/c2ccccc2)CC1,-80.7%

row,SMILES,"hERG current change (%, negative = inhibition) at 10uM"
1,CCN(CC)c1nc(C(N)=O)cc(-c2ccccc2)n1,-0.608%
2,NC(=O)CC(NC(=O)c1ccc(Br)cc1)c1ccc(N2CCCCCC2)c([N+](=O)[O-])c1 (stereo not drawn),-7.79%
3,COc1ccc(OC)c(NC(=O)CCCCCn2nnc3ccccc3c2=O)c1,-2.09%
4,CCC(=O)N1CCN(c2ccc(NC(=O)c3ccc4c(c3)OCO4)cc2)CC1,-0.905%
5,O=C(CN1CCCC1)Nc1ccc(F)cc1,23.3%
6,O=S(=O)(NCC(c1ccccc1)N1CCNCC1)c1ccc(Cl)cc1 (stereo not drawn),-28.6%
7,COc1ccc(C(C)(C)C)cc1NC(=O)COC(=O)c1nc2nccc(C)n2n1,3.17%
8,COc1cccc(C(=O)C2CCCN(Cc3cn(C)nc3-c3ccccc3)C2)c1 (stereo not drawn),-68.8%
9,CC1CN(C2CCN(C(=O)COc3ccc(Cl)cc3)CC2)CC(C)O1.O=C(O)C(=O)O (stereo not drawn),-38%
10,C[C@H]1CN=C(Nc2ccccc2)N1CC1CCCCC1,0.474%
11,CCN(CC)CCN(C(=O)CCOc1ccccc1)c1nc2c(F)cc(F)cc2s1.Cl,-8.13%
12,O=C(COc1ccccc1)N1CCN(c2ncccn2)CC1,10.5%
13,[Cl-].[NH3+]CCCn1c(C(=O)c2ccc(Cl)cc2)c2ccc([N+](=O)[O-])cc2[n+]1[O-],-63.8%
14,S=c1[nH]ncn1/N=C/c1ccc(N2CCOCC2)cc1,14.9%
15,O=C(COC(=O)Cn1cnc2ccccc21)Nc1cc(S(=O)(=O)N2CCOCC2)ccc1Cl,-0.439%
16,Cc1cc(Br)cc(C)c1NC(=O)c1ccc(C#N)cc1F,-21.2%
17,Cc1cc2ccccc2c(=O)n1CC(=O)NCC1COc2ccccc2O1 (stereo not drawn),0.464%
18,O=C(CCc1nc2ccccc2n1-c1ccccc1)NCCO,6.97%
19,CCc1nc(Nc2ccncc2)c2oc3ccccc3c2n1.Cl,-58.5%
20,Cc1ccc(NC(=O)C2CCCN(C(=O)c3ccc(Cl)cc3)C2)cc1C (stereo not drawn),-19.6%
21,O=C(Nc1cccnc1)c1ccc(S(=O)(=O)N2CCCCCC2)cc1,5.14%
22,Cc1ccc(Cn2nnnc2CN2CCC(O)(c3ccc(F)cc3)CC2)cc1,-7.64%

row,SMILES,"hERG current change (%, negative = inhibition) at 10uM"
1,O=C1C=C(O)C(n2cncn2)C(c2ccc3c(c2)OCO3)C1 (stereo not drawn),17.1%
2,CCc1nnc(NC(=O)CCC(=O)NC2CCCCC2)s1,15.8%
3,O=C(CN1CCC(O)(c2ccc(F)cc2)CC1)NCc1ccc(F)cc1,-34.2%
4,COC(=O)CSc1cc([N+](=O)[O-])cc2c1c(C1OCCO1)nn2-c1ccccc1,-5.4%
5,Cc1sc2nc(C3CC3)nc(N3CCN(C(=O)c4ccc(F)cc4)CC3)c2c1C.Cl,-69.8%
6,O=C(CSc1nnc(NC(=O)c2ccco2)s1)NC1CCCCC1,2.07%
7,O=C(COc1coc(CN2CCc3ccccc3C2)cc1=O)Nc1ccc([N+](=O)[O-])cc1,-31.7%
8,Clc1ccccc1OCCCCn1ccnc1,-2.93%
9,CN(C)c1cc(-c2ccc(C#N)cc2)oc(=O)c1Cl,-50.1%
10,Cc1ccc(-c2nn(Cc3ccccc3)cc2C=O)cc1C,-13.9%
11,COc1ccc(NC(=O)c2cccc(F)c2)cc1Cl,1.72%
12,NNC(=O)c1ccc2[nH]c3c(c2c1)CCCC3,5.31%
13,COCc1ccc(C(=O)N2CCC(CCC(=O)Nc3cccc(C)c3)CC2)s1,-15.1%
14,CC(=O)Nc1ccc(Nc2c3ccccc3nc3ccccc23)cc1,-55.7%
15,Cc1cc(-n2c(=O)c(C#N)cc3c(=O)n4ccccc4nc32)no1,-17%
16,COc1cccc2cc(/C(C)=N/NC(=O)c3ccco3)oc12,-52.2%
17,Cc1ccc(N2CC(C(=O)N3CCCCC3)CC2=O)cc1C (stereo not drawn),-21.2%
18,COc1ccc(N2CCN(C(CNS(=O)(=O)c3ccccc3)c3ccccc3)CC2)cc1 (stereo not drawn),-22.5%
19,CCOC(=O)c1sc(NC(=O)c2ccncc2)c(C#N)c1C,22.8%
20,CCOc1ccc2ccccc2c1/C=N\NC(=O)OC,12.7%
21,c1cnc2ccc(C(c3nnnn3C3CCCCC3)N3CCCCC3)cc2c1 (stereo not drawn),-15.6%
